± gives the standard deviation of the averaged measurements.

Consider 30 compounds from the supplement of paper PMC6522484.

In assay [1] the test system is DLD1. Put plainly: cell viability (CellTiter-Glo) relative to plate median (fraction of plate median); higher = more viable cells. The following applies: 5 µM; treatment time 24 h; reporter: 7TFP. In outline:
(§1)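 Signals from firefly luciferase or CellTiterGlo readouts were normalised well by well to the plate median using webcellHTS2, additively and with no log transformation. They came from colorectal cancer cell lines stably holding lentiviral TCF/Wnt firefly luciferase reporters (7TFP or TCF4/Wnt), treated with library compounds at a final 5 µM for 24 h. The mean of two independent replicates is given.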

In assay [2] the test system is HCT116. The description is as above. The conditions noted are these: 5 µM; treatment time 24 h; reporter: TCF4/Wnt. In outline:
as §1

For assay [3], the system named is SW480. Described as above. The conditions noted are these: 5 µM; treatment time 24 h; reporter: 7TFP. In outline: as §1
Assay [4] concerns DLD1. The experiment in a line: TCF/Wnt firefly luciferase reporter signal relative to plate median (fraction of plate median); higher = higher Wnt reporter signal. The conditions noted are these: 5 µM; treatment time 24 h; reporter: 7TFP. In outline: as §1
Assay [5] deals with SW480. Described as above. The conditions noted are these: 5 µM; treatment time 24 h; reporter: 7TFP. In outline:
as §1

As to `OCc1ccccc1O[C@@H]1O[C@H](CO)[C@@H](O)[C@H](O)[C@H]1O`, the cell viability is 0.971 ± 0.098 in assay [1], 0.971 ± 0.056 in assay [2] and 0.969 ± 0.0042 in assay [3]. Moreover, the “TCF/Wnt firefly luciferase reporter signal” value was found to be 0.862 ± 0.099 in assay [4] and 0.967 ± 0.042 in assay [5].
The corresponding values for `NC(=O)N1c2ccccc2C=Cc2ccccc21` are 0.931 ± 0.098, 1.01 ± 0.029, 1.004 ± 0.0092, 1.05 ± 0.042 and 0.937 ± 0.17.
The corresponding values for `NCCOB(c1ccccc1)c1ccccc1` are 0.968 ± 0.037, 0.933 ± 0.042, 0.96 ± 0.0071, 1.135 ± 0.0071 and 1.04.
Regarding `CC(=O)N[C@@H](CC(C)C)C(=O)O`, the cell viability in assay [1] came out at 1.04 ± 0.014; in assay [2], 1.04 ± 0.093; in assay [3] it was 0.966 ± 0.062. For the same compound, the “TCF/Wnt firefly luciferase reporter signal” value in assay [4] came out at 1.03 ± 0.18; in assay [5] it was 1.13 ± 0.057.
As for `COc1ccc([C@@H](C)C(=O)c2ccc(O)cc2O)cc1`, the cell viability is 1.04 ± 0.098 in assay [1], 1.09 ± 0.071 in assay [2] and 1.025 ± 0.0071 in assay [3]. Further, the entries for the “TCF/Wnt firefly luciferase reporter signal” value in assay [4] and in assay [5] were 1.02 ± 0.071 and 1.07 ± 0.1, respectively.
In the case of `CNCC[C@@H](Oc1ccccc1C)c1ccccc1`, the results for the cell viability in assay [1], in assay [2] and in assay [3] were 0.949 ± 0.073, 0.941 ± 0.043 and 0.969 ± 0.021, respectively. Also, the “TCF/Wnt firefly luciferase reporter signal” value in assay [4] was found to be 1.02 ± 0.014; in assay [5] it was 1.08 ± 0.042.
The corresponding values for `COc1ccc(-c2cc(=O)c3c(O)cc(O)cc3o2)cc1` are 1.03 ± 0.08, 0.935 ± 0.019, 1.05 ± 0.064, 0.912 ± 0.026 and 1.01 ± 0.091.
The corresponding values for `NC(=O)c1cccc(N)c1` are 0.983 ± 0.039, 1.01 ± 0.062, 0.9685 ± 0.0035, 0.959 ± 0.13 and 0.853 ± 0.09.
With `NC(=O)c1cccnc1`, the cell viability in assay [1] is 1.02 ± 0.021; in assay [2], 1.01 ± 0.025; in assay [3], 0.982 ± 0.021. Besides, the “TCF/Wnt firefly luciferase reporter signal” value in assay [4] was found to be 1.16 ± 0.057; in assay [5], 1.15 ± 0.11.
On to `FC(F)(F)c1ccccc1-n1ccnc1`, for which the cell viability in assay [1] is 1.02 ± 0.04; in assay [2], 1.01 ± 0.017; in assay [3], 1 ± 0.026. Further, the “TCF/Wnt firefly luciferase reporter signal” value in assay [4] stood at 1.03 ± 0.064; in assay [5], 0.912 ± 0.14.
The corresponding values for `C=CCSCC(N)C(=O)O` (stereo not given) are 1.015 ± 0.0071, 0.976 ± 0.15, 1.01 ± 0.05, 0.923 ± 0.027 and 0.923 ± 0.02.
The corresponding values for `CC(=O)OCC(=O)[C@H]1CC[C@H]2[C@@H]3CC=C4C[C@@H](O)CC[C@]4(C)[C@H]3CC[C@]12C` are 1.04 ± 0.05, 1.03 ± 0.057, 1.04 ± 0.028, 1.01 ± 0.13 and 0.975 ± 0.064.
Consider `COc1ccc2c(c1)OCC(Cc1ccc(O)c(OC)c1)C2=O` (stereo not given), for which the values for the cell viability in assay [1], in assay [2] and in assay [3] were 0.99 ± 0.014, 1.04 ± 0.07 and 0.915 ± 0.049, respectively. The “TCF/Wnt firefly luciferase reporter signal” value in assay [4] worked out at 0.887 ± 0.066; in assay [5], 0.971 ± 0.084.
As for `O=C(CCCN1CCN(c2ccccn2)CC1)c1ccc(F)cc1`, the results for the cell viability in assay [1], in assay [2] and in assay [3] were 1.03 ± 0.028, 0.963 ± 0.12 and 0.994 ± 0.023, respectively. Besides, the “TCF/Wnt firefly luciferase reporter signal” value was determined as 0.985 ± 0.064 in assay [4] and 1.01 ± 0.028 in assay [5].
Regarding `O=C(O)CCc1nc(-c2ccccc2)c(-c2ccccc2)o1`, the cell viability was 0.846 ± 0.15 in assay [1], 0.999 ± 0.13 in assay [2] and 0.963 ± 0.02 in assay [3]. Further, the “TCF/Wnt firefly luciferase reporter signal” value in assay [4] was 0.915 ± 0.03; in assay [5], 0.952 ± 0.032.
Take `O=C1CCc2cc(OCCCCc3nnnn3C3CCCCC3)ccc2N1`: the figures for the cell viability in assay [1], in assay [2] and in assay [3] were 0.979 ± 0.03, 1.09 ± 0.028 and 1.035 ± 0.0071, respectively. Besides, the figures for the “TCF/Wnt firefly luciferase reporter signal” value in assay [4] and in assay [5] were 1.03 ± 0.021 and 0.987 ± 0.075, respectively.
The corresponding values for `C[C@H]1[C@H](C)CC[C@]2(CO)CC[C@]3(C)C(=CC[C@@H]4[C@@]5(C)CC[C@H](O)C(C)(C)[C@@H]5CC[C@]43C)[C@H]12` are 1 ± 0.042, 1.02 ± 0.12, 1 ± 0.05, 0.871 ± 0.16 and 0.915 ± 0.048.
The corresponding values for `Cc1ccnc(NS(=O)(=O)c2ccc(N)cc2)n1` are 0.968 ± 0.059, 0.974 ± 0.052, 0.953 ± 0.04, 0.924 ± 0.019 and 0.929 ± 0.1.
Take `COc1ccc(C(Cl)=C(c2ccc(OC)cc2)c2ccc(OC)cc2)cc1`: the cell viability in assay [1] is 1.01 ± 0.044; in assay [2], 1.12 ± 0.05; in assay [3], 0.978 ± 0.032. The results for the “TCF/Wnt firefly luciferase reporter signal” value in assay [4] and in assay [5] were 0.915 ± 0.19 and 0.877 ± 0.17, respectively.
The corresponding values for `C/C1=C2/[N-][C@H]([C@H](CC(N)=O)[C@@]2(C)CCC(=O)NC[C@@H](C)OP(=O)([O-])O[C@H]2[C@@H](O)[C@@H](n3cnc4cc(C)c(C)cc43)O[C@@H]2CO)[C@]2(C)N=C(/C(C)=C3N=C(/C=C4N=C1[C@@H](CCC(N)=O)C\4(C)C)[C@@H](CCC(N)=O)[C@]\3(C)CC(N)=O)[C@@H](CCC(N)=O)[C@]2(C)CC(N)=O.[CH2-][C@H]1O[C@H](n2cnc3c(N)ncnc32)[C@@H](O)[C@H]1O.[Co+3]` are 0.933 ± 0.021, 0.964 ± 0.18, 0.998 ± 0.045, 0.968 ± 0.13 and 0.971 ± 0.2.
As to `CC1=CC(=O)c2ccccc2C1=O`, the cell viability worked out at 1.04 ± 0.05 in assay [1], 0.955 ± 0.064 in assay [2] and 1.025 ± 0.0071 in assay [3]. Further, the figures for the “TCF/Wnt firefly luciferase reporter signal” value in assay [4] and in assay [5] were 1.02 ± 0.044 and 0.914 ± 0.013, respectively.
The corresponding values for `C#C[C@]1(O)CC[C@H]2[C@@H]3CCC4=Cc5oncc5C[C@]4(C)[C@H]3CC[C@@]21C` are 1.06 ± 0.021, 0.936 ± 0.029, 1.01 ± 0.035, 1.04 and 0.817 ± 0.046.
The corresponding values for `C=CC(C1=CC(=O)C(OC)=CC1=O)c1ccc(OC)cc1` (stereo not given) are 1.06 ± 0.035, 1.13 ± 0.085, 1.03 ± 0.054, 0.988 ± 0.059 and 1 ± 0.11.
Consider `CC(=O)N[C@@H](Cc1c[nH]c2ccccc12)C(N)=O`, for which the cell viability in assay [1] turned out to be 1.07 ± 0.11; in assay [2] it was 0.831 ± 0.1; in assay [3], 1.07 ± 0.028. The “TCF/Wnt firefly luciferase reporter signal” value in assay [4] is 1.04 ± 0.18; in assay [5] it was 0.891 ± 0.061.
On to `CC(C)=CC1C(CO)C1(C)C` (stereo not given), for which the figures for the cell viability in assay [1], in assay [2] and in assay [3] were 0.996 ± 0.049, 0.948 ± 0.061 and 1.02 ± 0.014, respectively. The “TCF/Wnt firefly luciferase reporter signal” value is 0.984 ± 0.052 in assay [4] and 0.97 ± 0.18 in assay [5].
The corresponding values for `Cn1c(=O)c2c(ncn2C)n(C)c1=O` are 0.899 ± 0.05, 0.953 ± 0.081, 0.952 ± 0.0014, 0.981 ± 0.11 and 1.01 ± 0.04.
The corresponding values for `O=C(O)c1cc(=O)c2ccccc2o1` are 0.859 ± 0.082, 0.961 ± 0.11, 0.987 ± 0.014, 0.909 ± 0.12 and 0.993 ± 0.011.
With `CCCNC(C)C(=O)Nc1ccccc1C` (stereo not given), the results for the cell viability in assay [1], in assay [2] and in assay [3] were 1 ± 0.013, 0.972 ± 0.096 and 1.03 ± 0.028, respectively. The entries for the “TCF/Wnt firefly luciferase reporter signal” value in assay [4] and in assay [5] were 0.912 ± 0.028 and 0.96 ± 0.03, respectively.
The corresponding values for `COC(=O)C1=CO[C@@H](O[C@@H]2O[C@H](CO)[C@@H](O)[C@H](O)[C@H]2O)[C@@H]2[C@@H](C)[C@@H](O)C[C@H]12` are 1.045 ± 0.0071, 1.02 ± 0.047, 1.06 ± 0.035, 1.01 ± 0.016 and 1.09 ± 0.064.
The corresponding values for `c1ccc(CN(CC2=NCCN2)c2ccccc2)cc1` are 0.9805 ± 0.0092, 1.03 ± 0.055, 1.08 ± 0.021, 1.18 ± 0.05 and 1.06 ± 0.096.
